This excerpt belongs to a sample that is enriched for hits.
ERG-DNA inh: qHTS for Small Molecule Inhibitors of the ERG Ets/DNA interaction | hit rate 0.028% among 370,000 | Potency, µM (series often up to 76.9 µM), without a hit: top-dose FP activity, negative = inhibition, actives largely listed as inhibitors | fluorescence polarization, His-ERG Ets domain / labelled DNA; active = well fitted inhibition curve with a large enough effect in the polarisation, with a control signal flat; inconclusive = small, poorly fitted or top-dose-only effect, or effect the other way, or a change in a side signal; inactive = no such curve, though single readings can be large or run the other way; the % refers to the polarisation;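 also: polarization taken with two DNA probes labelled with fluorescein and Texas red; potency is read from the fitted curve at half-maximal effect; % of control where 0% means no effect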
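His-tagged ERG Ets domain (1 uM in the protein solution; 300mM KCl, 50mM Tris-HCl, 1mM EDTA, 1mM DTT, pH 7.5) received compound, then a probe mix of 5 nM fluorescein-DNA and 100nM Texas-615-DNA. Fluorescence polarization was read for both dyes.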
Integrin act MD: qHTS for Activators of Integrin-Mediated Alleviation for Muscular Dystrophy; Potency, µM (highest dose often 38.3 µM), for inactives: at the top dose activation, actives largely listed as activators; hit rate 0.064% among 350,000; AID 624291, 2012; alpha7betagal myoblasts, beta-gal FDG fluorescence, 48 h;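 also: potency is read from the fitted curve at half-maximal effect; 100% = response of the positive control SU9516; nearly all actives have a fitted effect of over 60% in size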
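Alpha7betagal+/- myoblasts (passage 13) were plated 16-24 hr, then exposed to compounds (1:260 dilution of DMSO stock) for 48 hours at 37C. After MPER lysis, β-galactosidase reporter activity was read as FDG fluorescence (ex 480/em 540) after 30 minutes.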
RORg inh: qHTS for inhibitors of ROR gamma transcriptional activity; Potency, µM (doses to about 53.6 µM), inactives show at the highest dose activity change, negative = inhibition, hits mostly inhibitors; hit rate 5.4% among 310,000; Drosophila S2 Gal4-RORgamma UAS-luciferase reporter, 20 h; AID 2551, 2010; also: potency is read from the fitted curve at half-maximal effect; % is scaled to controls: 0 for no effect and ±100 for the full control effect; nearly all actives have a fitted effect of over 60% in size
Target sequence (P51450 whole entry, looked up, the tested form may be a part): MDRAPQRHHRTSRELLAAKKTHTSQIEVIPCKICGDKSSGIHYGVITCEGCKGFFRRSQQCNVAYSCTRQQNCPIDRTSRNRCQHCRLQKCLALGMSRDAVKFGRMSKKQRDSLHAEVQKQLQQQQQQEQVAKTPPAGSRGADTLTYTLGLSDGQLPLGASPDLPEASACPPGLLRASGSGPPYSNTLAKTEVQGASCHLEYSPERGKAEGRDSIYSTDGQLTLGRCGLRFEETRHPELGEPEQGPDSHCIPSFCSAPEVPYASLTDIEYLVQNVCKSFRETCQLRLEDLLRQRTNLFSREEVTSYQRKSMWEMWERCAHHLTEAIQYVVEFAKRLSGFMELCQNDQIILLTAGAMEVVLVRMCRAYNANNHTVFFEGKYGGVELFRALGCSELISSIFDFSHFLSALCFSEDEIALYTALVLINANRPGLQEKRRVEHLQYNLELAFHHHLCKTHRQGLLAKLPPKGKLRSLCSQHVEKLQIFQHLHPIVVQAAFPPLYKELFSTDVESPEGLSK
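Stable Schneider cell line, Gal4 DNA-binding domain fused to ROR gamma, UAS-luciferase. Cmpd 1 hr RT → CuSO4 700 uM final → 20 hr RT → luciferase reagent 10 min → luminescence.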
Giardia kill: Small Molecules that selectively kill Giardia lamblia: qHTS | Giardia lamblia trophozoite viability | activity change, % at 7.66 µM, hits read low | hit rate 0.15% among 340,000 | AID 540267, 2011; in the data active = activity change below about -80%; inconclusive = between about -30% and that limit;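 also: parasites exposed to compound for two days anaerobically before the ATP read; % is scaled to controls: 0 for no effect and ±100 for the full control effect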
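Trophozoites 100 cells/well + cpd; 48 hrs, 37 deg C, anaerobic. ATPLite 1-Step added, 15-30 min RT, luminescence read (ATP-based viability).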
Gal4-VP16 FLuc: VP16 counterscreen qHTS for inhibitors of ROR gamma transcriptional activity. AID 2546, 2010. Drosophila S2 Gal4-VP16 UAS-luciferase, luminescence, 20 h. Potency, µM (top dose mostly 53.6 µM), without a hit: at the top dose activity, negative = inhibition, usual class: inhibitors. hit rate 3.5% among 310,000;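 also: Gal4-VP16 expression switched on by copper sulfate through the metallothionein promoter; potency is read from the fitted curve at half-maximal effect; % is scaled to controls: 0 for no effect and ±100 for the full control effect; nearly all actives have a fitted effect of over 50% in size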
The depositor's hits bear a star; u = inconclusive; x = not tested or not shown; [ ] = remark or other dose. Unless noted, calls follow the shape of the dose curve; as a rule, active = well fitted curve in the direction sought with a large enough effect; inconclusive = small, poorly fitted or top-dose-only effect, or another doubt; inactive = no such curve, though single readings can be large; an effect the other way counts as inactive or inconclusive.

SMILES	ERG-DNA inh	Integrin act MD	RORg inh	Giardia kill	Gal4-VP16 FLuc
CCOC(=O)Cc1csc(NC(=S)NC(=O)c2ccc([N+](=O)[O-])cc2)n1	-3.7%	-22.0%	10µM*	4.9	u
CCCN(CC1CC1)c1nc(C)nc(Nc2c(Cl)cc(Cl)cc2Cl)c1Cl	30.2%	x	3.55µM*	10.9	-3.8%
COc1ccc(-c2oc3ncnc(NCCCN4CCOCC4)c3c2-c2ccc(OC)cc2)cc1	-6.0%	-14.0%[7.66 µM]	u	5.4	15.8µM*
O=C(Nc1nc(N2C(=O)c3ccccc3C2=O)n(-c2ccccc2)n1)c1ccc(Cl)cc1	-16.0%	1.1%	14.1µM*	-4.2	u
c1ccc(CNc2ccc3ccccc3n2)nc1	0.5%	42.1%	10µM*	-0.6	u
COCCCn1c(=S)[nH]c2ccc(N3CCOCC3)cc2c1=O	0.3%	-16.5%	u	-5.0	u
CCn1c(NC(=O)c2cccc(Cn3cc(Cl)cn3)c2)nc2ccccc21	0.9%	-21.2%	2.82µM*	-22.6	2µM*
Clc1ccc(OCCN2CCN(c3ncnc4sccc34)CC2)cc1	10.9%	-23.9%	u	-4.0	0.631µM*
O=C(NCc1ccco1)c1cc2ccc(O)cc2oc1=O	-8.1%	-14.4%	10µM*	-2.7	10µM*
Cc1cccc2nc(CSc3nc4ccccc4o3)cn12	-1.1%	5.7%	17.8µM*	0.4	u
C=CCn1c(C)cc(C(=O)CSc2nc3ccccc3c(=O)[nH]2)c1C	-2.4%	-40.7%	-15.8%	-18.3	u
Cc1ccc2nc(-c3ccc(NC(=S)NCCC(C)C)cc3)sc2c1	5.5%	20.0%	x	7.9	x
O=c1c2nc(Br)n([C@@H]3O[C@@H]4CO[P@@](O)(=S)O[C@H]4[C@H]3O)c2nc2[nH]c(-c3ccccc3)cn12	x	x	1.0%	x	-10.0%
Cc1cc(N2CCCC2)ccc1NC(=O)COc1cccc(C(F)(F)F)c1	6.1%	-17.2%	11.2µM*	-2.8	u
COC(=O)C/C=C/[C@@H](C)[C@H](OC)c1c(Br)ccc2c1OCO2	x	x	7.6%	x	1.7%
Cc1cc(C(=O)N/N=C/c2cccn2C)n[nH]1	0.5%	-13.9%	15.4%	-20.4	-0.3%
COc1ccc(-c2cc(-c3ccccc3)n[nH]2)c(O)c1	7.0%	-4.5%	3.98µM*	14.6	-3.4%[10 µM]
O=C1NC(Nc2nccs2)(C(F)(F)F)C(=O)N1CCc1ccccc1 (centres undefined)	-10.4%	-5.3%	12.6µM*	-0.5	u
COc1ccc(N=c2oc3ccc(OC)cc3cc2-c2nc3ccccc3[nH]2)cc1	-2.7%	-51.4%	10µM*	-14.0	-6.6%
CCc1cc2c(nc1CC)CCN(CC/C(C)=N/OC[C@@H](O)[C@@H]1O[C@@H]3OC(C)(C)O[C@@H]3[C@H]1O)C2	x	x	18.1%[10 µM]	x	10.6%[10 µM]
COc1ccc(C(=O)N/N=C/c2sc(N3CCOCC3)nc2-c2ccccc2)cc1OC	-1.1%	16.0%	2.82µM*	5.8	6.7%
Cc1ccc(C)c(S(=O)(=O)Nc2cc(SCC(=O)O)c(O)c3ccccc23)c1	-9.2%	-12.2%	-29.6%[10 µM]	11.3	14.1µM*
Cn1c(=O)[nH]c(=O)c2c1nc1n(CCO)c(-c3ccccc3)cn21	4.2%	x	x	x	x
O=C(O)c1ccccc1Oc1ccc(Oc2ccccc2)cc1	-7.5%	-7.2%	33.9%	16.8	3.1%
O=C(NCc1ccccn1)/C(=N/O)c1ccccc1	-3.6%	-27.1%	10µM*	5.7	-24.0%
SMILES	ERG-DNA inh	Integrin act MD	RORg inh	Giardia kill	Gal4-VP16 FLuc
Cn1c(NC(=O)c2cccc(Cn3cc(Cl)cn3)c2)nc2ccccc21	4.4%	-2.1%	1.78µM*	-6.9	2.82µM*
COC(=O)N/N=C/c1cc([N+](=O)[O-])cc(Br)c1O	x	15.3%	11.2µM*	10.0	u
C/C(=N\NC(=O)c1ccc(-c2ccccc2)cc1)c1ccco1	0.1%	12.3%	-12.5%	-4.6	6.0%
CS(=O)(=O)N1CCN(c2ccccc2[N+](=O)[O-])CC1	13.2%	13.1%	-2.0%	-2.6	-14.8%
S=c1nc2ccccc2c2nc(-c3ccccc3Br)[nH]n12	4.4%	-32.8%	0.447µM*	9.3	2.24µM*
Cc1nn(-c2ccccc2)c(N2CCCC2)c1/C=N/NC(=S)Nc1ccccc1C(F)(F)F	-8.0%	-11.5%	1.41µM*	6.8	1µM*
Oc1ccc(/C=N/n2c(C3CCCCC3)n[nH]c2=S)c(O)c1	-16.0%	0.0%	-16.0%	44.3	-3.2%
CCn1ncc(Cl)c1C(=O)NC(=S)Nc1c(C)cc(C)cc1[N+](=O)[O-]	-5.9%	-19.8%	1.26µM*	0.1	12.6µM*
O=C(COc1ccccc1)N/N=C/c1ccc([N+](=O)[O-])o1	23.8%	-42.5%	10µM*	-96.9*	15.8µM*
Cc1cc(C)nc(SCCCNCc2ccc(Br)cc2)n1	-6.5%	-47.1%	u	-24.2	u
COC(=O)NC(C(=O)OC)(C(=O)OC)c1ccccc1	x	x	-2.1%	x	2.1%
CC(=O)c1ccc(N2CCN(C(=S)Nc3cc(C)ccc3C)CC2)cc1	1.6%	0.0%	u	-11.6	u
COC(=O)/C(=C\c1ccc([N+](=O)[O-])o1)NC(=O)c1ccccc1	9.4%	-17.8%	u	u	-0.8%
Cc1cc(NC(=O)c2ccc(Cl)cc2)ccc1NC(=O)c1ccccc1Cl	4.0%	16.8%	-1.5%	14.8	-26.0%
Cc1cc(C)n(-c2nc(NCCO)c3c4c(sc3n2)CCCC4)n1	2.0%	-6.0%	3.16µM*	3.4	4.47µM*
CCOC(=O)CNC(=S)n1ncnc1N	19.1%	-35.1%	u	-10.9	-10.4%

Screens from PubChem.
